Source: PubChem BioAssay (several laboratories)
The sample as a whole holds a higher share of hits than the screen did.
HePTP inhibitor = inhibitors of human HePTP phosphatase, primary screen, biochemical, absorbance, leukemia target. inhibition, % at 20 µM. hit rate 0.64% among 110,000. Tyrosine-protein phosphatase non-receptor type 7 (Homo sapiens), P35236. recombinant HePTP phosphatase activity, OD absorbance; in the data active = inhibition above about 50%;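 also: plate controls were vehicle for no effect and reference inhibitor for full effect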
D1 mod = D1 CRE-luciferase signal change, two-sided – cell-based, HEK293 D1, dopamine EC30, D1 allosteric modulator project, primary screen; dopamine EC30 potentiation; actives deviate in either direction; B-score at 10 µM; D(1A) dopamine receptor (Homo sapiens), P21728; hit rate 5.9% among 58,000;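 active = luminescence count or its row- and column-corrected plate score outside the 99.7% band of the plate's sample wells, on either side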
PLAP activator = PLAP enzyme activators, biochemical, luminescence, HTS | AID 696, 2007 | hit rate 1.2% among 96,000 | purified PLAP enzyme, luminescent substrate read-out; hits give high values | activation fold at 20 µM | Alkaline phosphatase, placental type (Homo sapiens), P05187; in the data active = activation fold above about 2
Target sequence (P05187 whole entry, looked up): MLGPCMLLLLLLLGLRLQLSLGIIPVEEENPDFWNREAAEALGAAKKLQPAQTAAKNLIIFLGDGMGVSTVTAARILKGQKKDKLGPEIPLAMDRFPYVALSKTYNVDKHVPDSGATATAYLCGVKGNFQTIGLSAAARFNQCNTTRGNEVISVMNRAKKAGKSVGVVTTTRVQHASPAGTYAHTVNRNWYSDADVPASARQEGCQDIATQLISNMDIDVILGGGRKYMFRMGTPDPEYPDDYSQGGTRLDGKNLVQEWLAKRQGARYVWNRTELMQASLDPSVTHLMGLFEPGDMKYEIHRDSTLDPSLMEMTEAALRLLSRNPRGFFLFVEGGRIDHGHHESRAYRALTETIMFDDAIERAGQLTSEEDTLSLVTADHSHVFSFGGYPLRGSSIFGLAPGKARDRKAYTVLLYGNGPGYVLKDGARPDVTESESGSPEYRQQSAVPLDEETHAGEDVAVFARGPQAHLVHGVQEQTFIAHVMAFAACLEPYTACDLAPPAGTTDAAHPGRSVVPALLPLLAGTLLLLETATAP
DAT uptake mod = changed hDAT dopamine uptake under cocaine IC80, either direction, primary screen, cocaine antagonist project, cell-based, LLC-PK1 hDAT, [14C]-dopamine uptake, MLSMR; Sodium-dependent dopamine transporter (Homo sapiens), Q01959; LLC-PK1 hDAT cells, [14C]-dopamine uptake with cocaine IC80; actives deviate in either direction; B-score at 10 µM; hit rate 1.3% among 110,000; AID 449768, 2010;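 active = Z score or B-score, a plate-position-corrected score, falls beyond the plate's 99.7% confidence bounds, in either direction; inactive = both scores lie inside the 99.7% bounds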;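 also: scored against the spread of the other compound wells on the same plate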
TNAP act mid DEA = human TNAP enzyme activators, primary screen, biochemical, luminescent, intermediate phosphate acceptor level. purified TNAP, CDP-star luminescence, 100 mM DEA, 30 min; hits give high values; scale: 0 levamisole-inhibited, 1 vehicle-only enzyme. activation factor at 20 µM. 64,000 tested, under 10 active. AID 813, 2007;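 active = activation factor of at least 2 at 20 µM, relative to controls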
Candida biofilm = clotrimazole potentiators killing Candida biofilms, primary screen, with clotrimazole, Alamar Blue. C. albicans biofilm + clotrimazole. inhibition, % at 6 µM. hit rate 0.14% among 85,000. AID 834, 2007;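 active = inhibition above 20%; inactive = inhibition below 20%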;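 also: preformed 24 hr biofilms exposed to compound for 48 hr; 0% = biofilm without compound and 100% = blank killed by clotrimazole plus chlorhexidine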
D1 mod confirm = D1 receptor positive allosteric modulators, retest, confirmation, cell-based, HEK293 D1, CRE-luciferase, duplicate; luminescence at 10 µM; shares compounds with D1 mod; hit rate 88% among 2,200; dopamine EC30 potentiation; hits give high values; AID 642, 2007;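 active = luminescence in either of two replicates above the same-plate mean plus 3 SD of the low-dose dopamine control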
D1 no dopamine = D1 receptor agonism without dopamine, confirmation, mechanism study for D1 allosteric modulator project, cell-based, HEK293 D1, CRE-luciferase, secondary assay 1. hit rate 0.8% among 1,900. shares compounds with D1 mod. luminescence at 10 µM. luminescence, no dopamine; hits give high values; in the data active = luminescence above about 3900
Isoprot counter = alters isoproterenol CRE-luciferase response in HEK293 cells; shares compounds with D1 mod; HEK293 D1 CRE-luciferase, isoproterenol EC30 counter-screen; hits give high values; luminescence at 10 µM; hit rate 63% among 2,200;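 active = luminescence in either replicate above plate mean of wells with a partly effective reference agonist dose plus 3 SD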;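 also: isoproterenol raises cAMP through native beta-adrenoceptor Gs so signal bypasses D1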
* hit, by the source's call; x = not tested or not shown.

SMILES	HePTP inhibitor	D1 mod	PLAP activator	DAT uptake mod	TNAP act mid DEA	Candida biofilm	D1 mod confirm	D1 no dopamine	Isoprot counter
CCOC(=O)c1c(C)c(C(=O)NCc2ccc3c(c2)OCO3)c(C)n1CC	3	2.7	x	x	0.9	10	x	x	x
O=C(NCc1ccccc1)C1COc2ccccc2O1 (stereo not drawn)	x	x	x	0.23	x	6	x	x	x
COC(=O)c1cc(NC(=O)CCc2c(C)nc3ncnn3c2C)cc(C(=O)OC)c1	4	5.2*	1	0.42	0.9	11	5564	x	2420
O=C(O)c1cccc(COc2ccc(CO)cc2Cl)c1	6	-7.1*	1.2	-1.8	0.9	x	x	x	x
CSc1nc(-c2ccco2)nn1S(=O)(=O)c1ccc(C)cc1	-1	6.5*	1	-0.54	0.9	10	11872*	x	2704*
Cc1ccc(CNC(=O)c2cc3c(=O)n4ccccc4nc3n(Cc3ccco3)c2=N)cc1	12	x	1.2	-2.7*	0.9	0	x	x	x
Cc1ccc2c(c1)-c1cc(C)nn1C(c1sccc1C)N2 (stereo not drawn)	5	2.2	1.5	-0.086	0.9	2	x	x	x
O=C(CC1S/C(=N\N=C\c2cccs2)NC1=O)Nc1ccccc1C(F)(F)F (stereo not drawn)	5	x	x	x	x	x	x	x	x
CC(=O)c1ccc(NC(=O)CSCCO)cc1	-4	0.54	0.9	-0.9	0.9	5	x	x	x
c1cncc(-c2nnc(-c3cccs3)o2)c1	-5	0.11	0.9	-0.19	1.1	10	x	x	x
Cc1ccc2c(c1)c1nc3ccccc3nc1n2CCN1CCOCC1	5	7.7*	1.3	1.4	0.9	0	21896*	1556	5476*
O=C1N/C(=N/N=C/c2ccccc2O)SC1Cc1cc(Cl)ccc1Cl (stereo not drawn)	4	x	x	x	x	x	x	x	x
Oc1ccccc1/C=N/c1nc2ccccc2n1Cc1ccc(Cl)cc1	-1	x	x	x	x	x	x	x	x
CC1(C)C2=C([N+](=O)[O-])CN(c3ccccc3)CN2C(C)(C)N1[O]	5	x	x	x	x	x	x	x	x
CCOC(=O)Nc1ccc2c(c1)Sc1ccccc1N2C(=O)CCN1CCOCC1	10	4.8*	1.4	0.88	0.9	12	8528*	x	3084*
CCCCN(C)C(=O)c1cn(CC)c2ccc(S(=O)(=O)N(C)C)cc2c1=O	0	3*	0.9	-0.48	0.9	9	5816	1512	2356
NC(=O)/C(=C\c1ccc2c(c1)OCO2)NC(=O)c1ccco1	5	x	x	x	x	x	x	x	x
Cc1nn(Cc2cccc(C(=O)NC34CC5CC(CC(C5)C3)C4)c2)c(C)c1Br	x	x	x	1.8	x	x	x	x	x
Cc1ccc(N2C(=O)CC(C(C)c3ccccc3)C2=O)c(Br)c1 (stereo not drawn)	2	x	x	x	x	x	x	x	x
CCCCCC(=O)N/N=C/c1ccc([N+](=O)[O-])o1	x	x	x	0.14	x	x	x	x	x
CCC(=O)Nc1sc2c(c1C#N)CC(C)(C)NC2(C)C	6	6.4*	1.1	0.0033	0.9	9	7612	1848	2296
COc1ccc(-n2c(Cc3cccn3C)nnc2SCC(=O)Nc2ccc(C)cc2C)cc1	8	17*	1.6	-0.61	0.9	-2	4936	1328	2312
COc1cccc(C2=NN(C(=O)c3cccc([N+](=O)[O-])c3)C(O)(C(F)(F)F)C2)c1 (stereo not drawn)	3	x	x	x	x	x	x	x	x
COc1ccc(CCNS(=O)(=O)c2ccccc2)cc1OC	11	4.2*	0.9	0.06	0.9	5	15812*	2400	3432*
Nc1[nH]nc2nc(N3CCCC3)nc(-c3ccccc3)c12	4	15*	2*	0.52	1	4	18304*	1740	3664*
SMILES	HePTP inhibitor	D1 mod	PLAP activator	DAT uptake mod	TNAP act mid DEA	Candida biofilm	D1 mod confirm	D1 no dopamine	Isoprot counter
CN(C)CCCCCCCCCCNC(=O)/C=N\O	5	x	x	x	x	x	x	x	x
N#CCc1c(C#N)c(N)nc(N2CCN(S(=O)(=O)c3ccccc3)CC2)c1C#N	11	5.5*	x	-0.33	0.8	8	11684*	1432	3204*
Nc1nc(SCc2ccc3c(c2)OCCO3)n[nH]1	9	4.9*	1.8	-0.039	1	3	9268*	1676	2912
C=CCn1c(NCc2ccccc2)nc2ccccc21	6	0.28	1	0.59	0.9	0	x	x	x
Cc1ccc(-c2c(C)sc(=NC(=O)c3ccco3)n2C)cc1	x	x	1.2	-0.13	x	x	x	x	x
N/N=C1/NC(=O)C(Cc2cccc([N+](=O)[O-])c2)S1 (stereo not drawn)	-4	x	x	x	x	x	x	x	x
CCc1c(C)c2c(C)nn(-c3ccccc3)c2[nH]c1=O	-6	3.2*	1.1	-0.12	0.9	0	7084*	1748	3384*
CCc1nc2ccccc2c(C(=O)OC2CCOC2=O)c1C (stereo not drawn)	11	5.4*	1.4	0.047	0.9	6	11292*	1608	4024*
C[n+]1ccc2c(c1)ncn2Cc1ccccc1	4	x	x	x	x	x	x	x	x
COC(=O)c1cccc(CSc2nnc(-c3ccco3)n2-c2ccccc2)c1	-8	4.2*	1	0.36	1	7	17968*	1916	4484*
CCn1c(SCC(=O)OC)nc2sc3c(c2c1=O)CCC3	18	16*	1.3	-0.23	0.9	x	16808*	1576	4628*
